Several values for one entry are separate records, joined by “and”; a condition that tells them apart may be missing. Equal entries are not always repeated. Records with an inconclusive call do not appear. A call without a number means that no potency is given here. The source holds several records for some structures; these can differ, active in one and inactive in another. A number with no mark means an inactive call. Activity calls are given as the source filed them. Calls follow the shape of the dose curve; as a rule, active = well fitted cell-killing curve with a large enough effect; inconclusive = small, poorly fitted or top-dose-only effect, or effect the other way; inactive = no such curve, though single readings can be large or run the other way.
Potency is read from the fitted curve at half-maximal effect.

A short description of the first experiment: Viability qHTS for spleen associated tyrosine kinase inhibitor (SYKi) naive MV4-11 cells (AID 1963823). Also: nearly all actives have a fitted effect of over 40% in size. The note with it: MV4-11 AML viability, CellTiter-Glo luminescence, 72 h; series mostly up to 45 µM. The method in brief: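 CellTiter-Glo luminescence, 10 min room-temperature incubation, gave viability. Cells: naive MV4-11 (500/well), treated 72 hr at 37 C, 5% CO2.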
Turning to `Cn1nc(-c2ccc(C(F)(F)F)cc2)nc2c(=O)n(C)c(=O)nc1-2`, the Potency was 3.66 µM (active).
For `Cn1ncnc1COc1nn2c(-c3cc(F)ccc3F)nnc2cc1C(C)(C)C`, the Potency result is “inactive”.
Same read-out and setting: in the case of `C[C@@H]([C@@H](O)c1ccc(O)cc1)N1CCC(O)(c2ccccc2)CC1` it was “inactive”; in that of `COc1ccc(C(=O)Nc2ncc(-c3ccc(C(=O)O)cc3)s2)cc1`, 0.461 µM (active).
On the same count and under the same terms, in the case of `COC(=O)c1cc(Br)cnc1N1CCC(NC2CCCCC2)C(O)C1` (stereo unspecified) it was “inactive”.
The same measure, in the same setting: as for `Cc1onc(-c2ccccc2)c1C(=O)N[C@@H]1C(=O)N2[C@@H]1SC(C)(C)[C@@H]2C(=O)O`, the entry is “inactive”; as for `CCn1c2ccccc2c2cc(Nc3ccnc(NCCCN4CCOCC4)n3)ccc21`, 2.31 µM (active); as for `N#Cc1cc(CN2CCC(Nc3ncnc4sc(Cl)cc34)CC2)ccc1F`, 9.2 µM (active).
Turning to `O=C(c1ccc(Cl)c([N+](=O)[O-])c1)N1CCN(c2ccccc2F)CC1`, the Potency was 23.1 µM (active).
On to `CCC(C)(C)C1CCc2c(sc(NC(=O)c3ccc(Br)cc3)c2C#N)C1` (stereo unspecified), for which the Potency entry is “inactive”.
Turning to `C[C@@H](NC(=O)C(=O)c1c[nH]c2ccc([N+](=O)[O-])cc12)c1ccccc1`, the Potency entry is “inactive”.
On the same count and under the same terms, in the case of `CC(=O)SCC(=O)c1ccc(NS(=O)(=O)c2ccc(OCCCN(C)C)cc2)nc1` it was 2.59 µM (active).
On the same count and under the same terms, as for `O=c1c(-c2ccccc2)c1-c1ccccc1`, the figure is 23.7 µM (active); as for `CC(C)c1cccc(C(C)C)c1NC(=O)Nc1ccc(Sc2ccc([N+](=O)[O-])cc2)cc1`, 7.31 µM (active); as for `C(#Cc1cccc(CN2CCOCC2)c1)CCN1CCCCC1`, “inactive”.
On the same count and under the same terms, as for `CCC(C)C(N)C(=O)NCCN1CCOCC1` (stereo unspecified), the entry is “inactive”; as for `COc1cncc(C#Cc2ccccn2)c1`, “inactive”; as for `COc1ccc(NC(=O)N2CCc3c2ccc2ccccc32)cc1N1CCN(C)CC1`, 9.2 µM (active).
On to `CCNC(=O)C1CC(F)(c2ccc(CN3CCCC3)c(F)c2)C1` (stereo unspecified), for which the Potency result was “inactive”.
On the same count and under the same terms, as for `CNC(=O)Nc1ccc(OC)c(NC(=O)NC(=O)c2cc(F)c(F)cc2Cl)c1`, the entry is “inactive”.
On the same count and under the same terms, in the case of `Cc1cc(F)ccc1-c1nc(NCCN=C(N)NC#N)nc2c1ccc(=O)n2-c1c(F)cccc1F` it was 14.6 µM (active); in that of `O=C1NC(=Nc2ccccc2F)S/C1=C\c1ccc(C(=O)O)cc1`, “inactive”; in that of `CC1(C)CC(NC(=O)C(=O)Nc2ccc(Cl)cc2)CC(C)(C)N1`, “inactive”.
On the same count and under the same terms, as for `CC[C@H]1OC(=O)C[C@@H](O)[C@H](C)[C@@H](O[C@@H]2O[C@H](C)[C@@H](O)[C@H](N(C)C)[C@H]2O)[C@@H](CCN2C[C@H](C)C[C@H](C)C2)C[C@@H](C)C(=O)/C=C/C(C)=C/[C@@H]1CO[C@@H]1O[C@H](C)[C@@H](O)[C@@H](OC)[C@H]1OC`, the entry is “inactive”; as for `CCCCS(=O)(=O)NC(Cc1ccc(OCCCCC2CCNCC2)cc1)C(=O)O` (stereo unspecified), “inactive”; as for `C=CC(=O)N1CCN(C(=O)c2cc(-c3cc(Cl)ccc3Cl)c(Cl)cc2OC)CC1`, 8.2 µM (active).
For `CCOC(=O)N1CCC(NCCNC(=O)c2ccccc2C)CC1`, the Potency result was “inactive”.
Regarding `Nc1nc(N)c(N=O)c(OCC2CCCCC2)n1`, the Potency was 6.51 µM (active) and 6.61 µM (active).
As for `O=C(NC1CCN(CC(F)(F)F)CC1)c1ccc(-c2cccc(F)c2)nc1`, the Potency result was “inactive”.
`Cc1ccnn1-c1ccc(C(=O)N2CCN(S(=O)(=O)c3ccc(Cl)c(C(F)(F)F)c3)CC2)cc1`: the Potency entry is “inactive”.
For the molecule `COc1ccc(C2=N[C@@H](c3ccc(Cl)cc3)[C@@H](c3ccc(Cl)cc3)N2C(=O)N2CCNC(=O)C2)c(OC(C)C)c1`, the Potency was 20.6 µM (active).
On the same count and under the same terms, as for `CC(C)c1noc(C2CCN(c3ncnc(Nc4ccc(S(C)(=O)=O)cc4F)c3[N+](=O)[O-])CC2)n1`, the entry is “inactive”.
Take `CCN(CC)CCCC(C)Nc1ccnc2cc(Cl)ccc12` (stereo unspecified): the Potency was 8.2 µM (active) and the viability (% of control) was 72.7% [at 9.25 µM].
Regarding `COCCCNCC1COc2ccccc2O1` (stereo unspecified), the Potency entry was “inactive”.
On to `O=C(NCC(O)CO)c1ccncc1Nc1ccc(I)cc1F` (stereo unspecified), for which the Potency is 0.366 µM (active).
Still for that read-out and setting: as for `O=C(NCCCCN1CCN(c2cccc(Cl)c2Cl)CC1)c1cc2ccccc2s1`, the figure is 23.1 µM (active).
Take `COc1ccc(-c2cnc(-c3cccc4c3-c3ccccc3C4=O)o2)cc1`: the Potency was 0.0893 µM (active).
`O=S(=O)(Cc1ccccc1)Nc1ccc(-c2ccc3c(cnn3-c3ccc(F)cc3)c2)c(C(F)(F)F)c1`: the Potency is 16.4 µM (active).
Same read-out and setting: in the case of `CC(=O)NCCCS(=O)(=O)O` it was “inactive”; in that of `COc1ccc(-n2c(SCC#N)nc3sc4c(c3c2=O)CCCC4)cc1`, “inactive”.

Another experiment can be described thus: Viability qHTS for spleen associated tyrosine kinase inhibitor (SYKi) drug resistant MV4-11 cells (AID 1963824). Also: nearly all actives have a fitted effect of over 35% in size. The note with it: SYKi-resistant MV4-11 viability, CellTiter-Glo, 72 h; series mostly up to 45 µM. The method in brief: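 SYK inhibitor-resistant MV4-11 AML cells, 500 per well, added to predispensed compounds and incubated 72 hr at 37 C, 5% CO2. Viability measured by CellTiter-Glo luminescence after 10 min at room temperature.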
(qHTS replaces the single test concentration by a dilution series.)
With `Cn1nc(-c2ccc(C(F)(F)F)cc2)nc2c(=O)n(C)c(=O)nc1-2`, the Potency is 4.11 µM (active).
In the case of `Cn1ncnc1COc1nn2c(-c3cc(F)ccc3F)nnc2cc1C(C)(C)C`, the Potency entry is “inactive”.
Same read-out and setting: as for `COc1ccc(C(=O)Nc2ncc(-c3ccc(C(=O)O)cc3)s2)cc1`, the figure is 0.461 µM (active); as for `Cc1onc(-c2ccccc2)c1C(=O)N[C@@H]1C(=O)N2[C@@H]1SC(C)(C)[C@@H]2C(=O)O`, “inactive”.
Still for that read-out and setting: as for `CCn1c2ccccc2c2cc(Nc3ccnc(NCCCN4CCOCC4)n3)ccc21`, the figure is 2.59 µM (active).
Still for that read-out and setting: in the case of `N#Cc1cc(CN2CCC(Nc3ncnc4sc(Cl)cc34)CC2)ccc1F` it was 13 µM (active); in that of `O=C(c1ccc(Cl)c([N+](=O)[O-])c1)N1CCN(c2ccccc2F)CC1`, 18.4 µM (active); in that of `CCC(C)(C)C1CCc2c(sc(NC(=O)c3ccc(Br)cc3)c2C#N)C1` (stereo unspecified), “inactive”.
Take `C[C@@H](NC(=O)C(=O)c1c[nH]c2ccc([N+](=O)[O-])cc12)c1ccccc1`: the Potency is 4.11 µM (active).
On the same count and under the same terms, as for `C(#Cc1cccc(CN2CCOCC2)c1)CCN1CCCCC1`, the entry is “inactive”.
On the same count and under the same terms, as for `CCC(C)C(N)C(=O)NCCN1CCOCC1` (stereo unspecified), the entry is “inactive”.
Still for that read-out and setting: in the case of `COc1cncc(C#Cc2ccccn2)c1` it was “inactive”.
In the case of `COc1ccc(NC(=O)N2CCc3c2ccc2ccccc32)cc1N1CCN(C)CC1`, the Potency is 8.2 µM (active).
For `CNC(=O)Nc1ccc(OC)c(NC(=O)NC(=O)c2cc(F)c(F)cc2Cl)c1`, the Potency result is “inactive”.
Take `Cc1cc(F)ccc1-c1nc(NCCN=C(N)NC#N)nc2c1ccc(=O)n2-c1c(F)cccc1F`: the Potency is 14.6 µM (active).
On the same count and under the same terms, as for `O=C1NC(=Nc2ccccc2F)S/C1=C\c1ccc(C(=O)O)cc1`, the entry is “inactive”; as for `CC[C@H]1OC(=O)C[C@@H](O)[C@H](C)[C@@H](O[C@@H]2O[C@H](C)[C@@H](O)[C@H](N(C)C)[C@H]2O)[C@@H](CCN2C[C@H](C)C[C@H](C)C2)C[C@@H](C)C(=O)/C=C/C(C)=C/[C@@H]1CO[C@@H]1O[C@H](C)[C@@H](O)[C@@H](OC)[C@H]1OC`, “inactive”.
The same measure, in the same setting: as for `C=CC(=O)N1CCN(C(=O)c2cc(-c3cc(Cl)ccc3Cl)c(Cl)cc2OC)CC1`, the figure is 6.51 µM (active).
The same measure, in the same setting: in the case of `CCOC(=O)N1CCC(NCCNC(=O)c2ccccc2C)CC1` it was “inactive”.
In the case of `Nc1nc(N)c(N=O)c(OCC2CCCCC2)n1`, the Potency is 8.2 µM (active) and 8.33 µM (active).
In the case of `O=C(NC1CCN(CC(F)(F)F)CC1)c1ccc(-c2cccc(F)c2)nc1`, the Potency result is “inactive”.
On to `COc1ccc(C2=N[C@@H](c3ccc(Cl)cc3)[C@@H](c3ccc(Cl)cc3)N2C(=O)N2CCNC(=O)C2)c(OC(C)C)c1`, for which the Potency was 10.3 µM (active).
As to `CC(C)c1noc(C2CCN(c3ncnc(Nc4ccc(S(C)(=O)=O)cc4F)c3[N+](=O)[O-])CC2)n1`, the Potency entry is “inactive”.
Same read-out and setting: as for `CCN(CC)CCCC(C)Nc1ccnc2cc(Cl)ccc12` (stereo unspecified), the figure is 10.3 µM (active); as for `COCCCNCC1COc2ccccc2O1` (stereo unspecified), “inactive”; as for `O=C(NCC(O)CO)c1ccncc1Nc1ccc(I)cc1F` (stereo unspecified), 0.164 µM (active).
For the molecule `O=C(NCCCCN1CCN(c2cccc(Cl)c2Cl)CC1)c1cc2ccccc2s1`, the Potency is 23.1 µM (active).
On the same count and under the same terms, as for `COc1ccc(-c2cnc(-c3cccc4c3-c3ccccc3C4=O)o2)cc1`, the figure is 0.0709 µM (active).
On the same count and under the same terms, as for `O=S(=O)(Cc1ccccc1)Nc1ccc(-c2ccc3c(cnn3-c3ccc(F)cc3)c2)c(C(F)(F)F)c1`, the figure is 20.6 µM (active); as for `CC(=O)NCCCS(=O)(=O)O`, “inactive”.

(Values after PubChem BioAssay (NCATS).)
